Experimental data taken from PubChem BioAssay AID1851 (National Center for Advancing Translational Sciences (NCATS), 2009).
Several values for one entry are separate records, joined by “and”; a condition that tells them apart may be missing. Equal entries are not always repeated. The whole screen tested about 16,000 compounds, of which about 5,700 (36%) were called active. Not shown: some 24% with an inconclusive outcome. The call rests on the fitted dose curve; in most records, active means well fitted curve in the direction sought with a large enough effect; inconclusive means small, poorly fitted or top-dose-only effect, or effect the other way; inactive means no such curve, though single readings can be large or run the other way. Some of the results follow. More than one record can exist for a structure, and the calls need not agree.

Target: Cytochrome P450 1A2 (Homo sapiens) (UniProt P05177)
Experiment: Cytochrome panel assay with activity outcomes
Details: recombinant CYP, pro-luciferin dealkylation, luminescence, p450-cyp1a2; series mostly up to 57.1 µM; activity, negative = inhibition: at the top concentration
On the % scale 0 is the no-effect control and ±100 the full control effect.

Sequence of Cytochrome P450 1A2 (Homo sapiens) (P05177 whole entry, looked up): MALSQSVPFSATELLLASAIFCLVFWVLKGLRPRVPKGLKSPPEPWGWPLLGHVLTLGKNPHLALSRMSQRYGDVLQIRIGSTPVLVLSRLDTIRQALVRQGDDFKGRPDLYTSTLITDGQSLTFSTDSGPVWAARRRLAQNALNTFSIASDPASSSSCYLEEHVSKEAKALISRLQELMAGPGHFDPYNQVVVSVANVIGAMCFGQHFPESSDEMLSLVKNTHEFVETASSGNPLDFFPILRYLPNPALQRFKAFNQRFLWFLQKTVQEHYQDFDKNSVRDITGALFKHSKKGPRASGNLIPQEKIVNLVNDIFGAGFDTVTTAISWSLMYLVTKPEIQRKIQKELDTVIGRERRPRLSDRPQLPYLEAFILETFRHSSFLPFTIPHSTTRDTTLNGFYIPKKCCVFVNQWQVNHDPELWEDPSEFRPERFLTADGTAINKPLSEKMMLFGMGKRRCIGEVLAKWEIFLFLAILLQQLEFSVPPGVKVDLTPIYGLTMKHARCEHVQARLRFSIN

SMILES	activity, negative = inhibition	AC50
N[C@@H](Cc1cnc[nH]1)C(=O)O	-7.04% (inactive)	
COc1ccc(-n2ccnc2SCC(=O)Nc2ccc(OC)cc2OC)cc1		6.31 µM (active)
CC(C)NC(=O)c1ccc2c(=O)n(Cc3ccco3)c(=S)[nH]c2c1		15.8 µM (active)
COc1ccc(NC(=O)CC#N)cc1OC		15.8 µM (active)
O=C1c2ccccc2N[C@H](c2cc(Cl)cc(Cl)c2O)N1CCc1ccccn1	5.81% [at 2.29 µM] (inactive)	
CCOC(=O)CCCNC(=O)CCCNC(=O)C(c1ccccc1)c1ccccc1	-14.8% (inactive)	
N=C(N)S[C@H]1c2ccccc2-c2cc([N+](=O)[O-])ccc21		0.158 µM (active)
CCCC(=O)N1CCN(c2ccc(NC(=O)c3sc4ccccc4c3Cl)cc2)CC1	9.92% (inactive)	
COc1ccc(-c2nnc(-c3ccc(OCC(C)C)cc3)o2)cc1	-20.8% (inactive)	
CC(C)(CO)Cc1cc(C(C)(C)C)c(O)c(C(C)(C)C)c1		25.1 µM (active)
CCC(=O)NNC(=O)CCC(=O)Nc1ccccc1	2.63% (inactive)	
O=C(c1cccs1)n1nc(-c2ccc(Cl)cc2)nc1NCc1ccco1		0.316 µM (active)
COc1ccc(S(=O)(=O)N2CCCCCC2)cc1N(C)S(=O)(=O)c1ccc(Cl)cc1	-1.31% (inactive)	
Cc1cccc(C(=O)NCN2CCN(c3ccccc3C#N)CC2)c1		20 µM (active)
Cc1ccc(NC(=S)Nc2nc(CC(=O)Nc3ccccc3)cs2)cc1		2.24 µM (active)
CSc1nncc(-c2ccc(F)c(F)c2)n1		3.55 µM (active)
COc1ccc(CCNC(=O)CCN2C(=O)COc3ccc(C)cc32)cc1OC	-32.9% (inactive)	
COc1ccc(CNc2ccnc(-c3ccc4c(c3)OCO4)n2)c(OC)c1		1.26 µM (active)
NCCCCNCCCN		inactive and 31.6 µM (active)
O=[N+]([O-])c1cccc2c(Br)[nH]nc12		0.126 µM (active)
Cc1ccc(NC(=O)CCC(=O)NNS(=O)(=O)c2ccccc2)c(C)c1	-29.8% (inactive)	
CCc1ccc(C(CC(=O)c2ccc(Cl)cc2)C(=O)O)cc1 (stereo not given)	7.03% (inactive)	
O=C(NNS(=O)(=O)c1ccc(Cl)cc1)c1cnn(-c2ccccc2)c1-n1cccc1		17.8 µM (active)
CC(C)NC(=O)N1CCC2(CC1)CCN(C(=O)c1cccc(F)c1)CC2	17.5% (inactive)	
CCC(=O)O[C@@]1(C(=O)SCF)[C@@H](C)C[C@H]2[C@@H]3C[C@@H](F)C4=CC(=O)C=C[C@@]4(C)[C@]3(F)[C@@H](O)C[C@]21C		inactive

SMILES	activity, negative = inhibition	AC50
CC(C)C(=O)Nc1ccc(NC(=O)c2cccnc2)cn1	-6.09% (inactive)	
CCN1C(=O)[C@H]2[C@H]3[C@H](O)[C@H](O)C/C(=N/OCC(C)C)[C@@H]3CC[C@@H]2C1=O	-10.8% [at 11.4 µM] (inactive)	
N=c1ccn2c(n1)O[C@@H]1[C@@H](O)[C@H](CO)O[C@H]12	-3.76% (inactive)	
Cc1nc(NC(=O)c2ccccc2)sc1-c1csc(Nc2ccc(Cl)cc2Cl)n1	-19.1% (inactive)	
Cc1[nH]c2ccccc2c1C(c1ccccn1)N1CCC(C)CC1 (stereo not given)	-17.7% (inactive)	
COc1ccc(NC(=O)N2CCCC3(CCN(C(=O)c4c(C)noc4C)CC3)C2)cc1	12.3% (inactive)	
Cc1ccc(NC(=O)CC2CS(=O)(=O)CC2CC(=O)Nc2ccc(C)c(C)c2)cc1C (stereo not given)	-2.75% (inactive)	
COc1ccc(C(=O)NCc2ccc(-c3nc4ccccc4s3)cc2)cc1		3.16 µM (active)
C=CCC(C)(NCc1ccccc1)c1ccco1 (stereo not given)	-27.6% (inactive)	
COc1cccc(-c2cncnc2NCc2cccc(C)c2)c1		2 µM (active)
COc1cccc(-c2cc3nc(-c4ccccc4)cc(N4CCC5(CC4)OCCO5)n3n2)c1		0.251 µM (active)
CN(C)Cc1ccccc1-c1ccc2ncnc(N(C)Cc3ccco3)c2c1		2 µM (active)
COc1ccc(NC(=O)N2CC3(CCN(C(C)=O)CC3)C2)cc1	-1.08% (inactive)	
OCCN1CCN(CCOc2cccc(Cl)c2)CC1	-16.3% (inactive)	
CN(C)c1ccc(-c2nc(Nc3ccncc3)c3ccccc3n2)cc1		0.501 µM (active)
COc1cccc([C@@H]2Oc3ccc(OC)cc3/C(=N/O[C@@H](C)c3cc(-c4c(C)cc(C)cc4C)no3)[C@@H]2O)c1	-10.9% [at 11.4 µM] (inactive)	
O=C(Nc1cccc(C(F)(F)F)c1)c1n[nH]c(Cn2cncn2)n1		0.126 µM (active)
CC(C)Nc1nc(NC(C)(C)C)nc(Oc2ccc(=O)n(-c3ccccc3)n2)n1	-25.1% (inactive)	
CN(Cc1ccco1)c1ncncc1-c1cccc(NS(C)(=O)=O)c1		15.8 µM (active)
Cc1nc2ccccn2c1C(=O)CSc1ccccc1Cl		8.91 µM (active)
CN(C)Cc1ccccc1-c1nc(NCc2ccccc2)c2ccccc2n1		1.26 µM (active)
CCCCCCCCC(=O)N/N=C/c1cccc(Br)c1		0.891 µM (active)
CC(C)CNC(=O)CCCc1c[nH]c2ccccc12		14.1 µM (active)
Cc1ccccc1-c1ccc2ncnc(NCc3cccs3)c2c1		2.51 µM (active)
Cc1nc([N+](=O)[O-])c(N2CCN(C)CC2)n1Cc1ccccc1	-2.13% (inactive)	
